A selection: hits, their analogues and other compounds. The true share with any hit is near 7%.
PLK1 PBD inh: blocks phosphopeptide binding to human PLK1 polo-box domain; P53350; Plk1 PBD binding of FITC phosphopeptide, fluorescence polarization; Potency, µM, inactives show max response, negative = inhibition, actives largely listed as inhibitors; 2.8% of 360,000 active; further: potency means the concentration at half of the fitted maximal effect; series mostly up to about 57 µM; on the % scale 0 is the no-effect control and ±100 the full control effect; nearly all actives have a fitted effect of over 65% in size
KAT2A inh: GCN5L2 (KAT2A) acetyltransferase inhibition; Q92830; GCN5L2 HAT assay, ThioGlo1 CoA-SH fluorescence; Potency, µM (doses to about 58.9 µM), for inactives: at the top dose activity change, negative = inhibition, hits mostly inhibitors; 0.21% of 390,000 active; AID 504327; further: potency means the concentration at half of the fitted maximal effect; on the % scale 0 is the no-effect control and ±100 the full control effect
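Titration-based screen in which CoA formation is detected via maleimide probe ThioGlo1 (50uM) turning fluorescent on thiol reaction; substrates H3(1-25) 75uM and acetyl-CoA 70uM, GCN5L2 20nM, 20 min incubation at room temperature.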
PI5P4Ka inh: PI5P4K alpha (human) kinase inhibition. PI5P4Kalpha enzyme, ADP-Glo luminescence, 60 min; active compounds read low. 1.2% of 330,000 active. max response, %. P48426; active means max response of -50% or lower; inconclusive means between -30% and -50%; inactive means -30% or higher; further: value at the top dose of about 77 µM; on the % scale 0 is the no-effect control and ±100 the full control effect
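Compounds were pin-transferred onto PI5P4Kalpha and substrate in HEPES pH 7.4 buffer with EGTA, CHAPS and 5% DMSO. ATP (5 microM final) started the reaction, which ran 60 minutes at room temperature before ADP-Glo detection.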
HP1b binding inh: HP1-beta chromodomain-methylated histone interaction inhibition | P83916 | AlphaScreen HP1-beta / biotin-H3K9me3 peptide binding | Potency, µM (titrated, usually from 114 µM), for the others: at the top dose activity change, negative = inhibition, hits mostly inhibitors | 0.56% of 390,000 active; further: potency means the concentration at half of the fitted maximal effect; nearly all actives have a fitted effect of over 70% in size
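HP1-beta protein (50 nM final) preincubated 30 min at room temperature with biotinylated H3(1-18)K9me3 peptide (50 nM) in PBS pH 7.4, 0.01% Tween-20, then compound added for 30 min. AlphaScreen streptavidin donor/nickel chelate acceptor beads (10 ug/mL final), 30 min dark, luminescence read.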
BAZ2B inh: inhibitors of human BAZ2B bromodomain. Q9UIF8. 4.4% of 360,000 active. AlphaScreen BAZ2B-H3K14Ac peptide displacement. Potency, µM (series often up to 114 µM), inactives show at the top dose activity change, negative = inhibition, actives largely listed as inhibitors. AID 504333; further: potency means the concentration at half of the fitted maximal effect; on the % scale 0 is the no-effect control and ±100 the full control effect; nearly all actives have a fitted effect of over 60% in size
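BAZ2B 50 nM plus b-H3(5-23)K14Ac 50 nM, PBS pH 7.4/0.01% Tween-20, 30 min RT; compound added (max 110 uM), 30 min RT; streptavidin donor/Ni-chelate acceptor beads 10 ug/mL final, 20 min dark; AlphaScreen read.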
JMJD2A Tudor: blocks the human JMJD2A Tudor domain; O75164; AlphaScreen JMJD2A-Tudor / H3K4me3 peptide binding; Potency, µM (highest dose often 114 µM), for the others: at the highest dose activity change, negative = inhibition, usual class: inhibitors; 4.4% of 390,000 active; AID 504339; further: potency means the concentration at half of the fitted maximal effect; on the % scale 0 is the no-effect control and ±100 the full control effect; nearly all actives have a fitted effect of over 50% in size
* = called active by the depositor; [ ] = another dose, or the depositor's remark. Unless noted, the call rests on the fitted dose curve; in most records, active means well fitted curve in the direction sought with a large enough effect; inconclusive means small, poorly fitted or top-dose-only effect, or another doubt; inactive means no such curve, though single readings can be large; an effect the other way counts as inactive or inconclusive.

`CC(C)(C)C(O)C(Cc1ccc(Cl)cc1Cl)n1cncn1` (stereo unspecified) gave KAT2A inh 0%.
For CCC(CC)c1nnc(NC(=O)CC(C)c2ccccc2)s1 (stereo unspecified) the results were PLK1 PBD inh inconclusive, KAT2A inh 1%, PI5P4Ka inh -3, HP1b binding inh -14%, BAZ2B inh 1% and JMJD2A Tudor -14%.
CC1=NN(c2ccccc2)C(=O)C1=C(C)C was read as PLK1 PBD inh -13%, KAT2A inh -12%, PI5P4Ka inh 1, HP1b binding inh 50%, BAZ2B inh inconclusive and JMJD2A Tudor -19%.
For CN1CCN(Cc2cc(C(C)(C)C)c(O)c(C(C)(C)C)c2)CC1 the results were PLK1 PBD inh 24µM*, KAT2A inh -9%[0.501 µM], PI5P4Ka inh -8, HP1b binding inh inconclusive, BAZ2B inh inconclusive and JMJD2A Tudor 2.2µM*.
O=S1(=O)N(Cc2ccccc2Cl)CCCN1Cc1ccccc1Cl was read as KAT2A inh -7%, HP1b binding inh 95%, BAZ2B inh 76% and JMJD2A Tudor 84%.
`CC[C@H](C)/C=C(C)/C=C/C1=CC2=C(Cl)C(=O)[C@](C)(OC(C)=O)C(=O)C2=CO1` gave PLK1 PBD inh 1.1µM*, KAT2A inh inconclusive, PI5P4Ka inh -104*, HP1b binding inh inconclusive and JMJD2A Tudor 79µM*.
Cc1ccccc1N1C(=O)NC(=O)/C(=C\c2ccc3c(c2)CCCN3Cc2ccccc2)C1=O was read as PLK1 PBD inh inconclusive, KAT2A inh inconclusive, PI5P4Ka inh -65*, HP1b binding inh inconclusive, BAZ2B inh 35µM* and JMJD2A Tudor 50µM*.
Nc1ccc(N2CCN(Cc3ccccc3Cl)CC2)c(Cl)c1 was read as PLK1 PBD inh -18%, KAT2A inh -3%, PI5P4Ka inh 4, HP1b binding inh inconclusive, BAZ2B inh 45µM* and JMJD2A Tudor -8%[11.4 µM].
Screening COc1ccc(C=C2C(=O)N(C)C(=O)N(C)C2=O)cc1COc1ccc(NC(C)=O)cc1 returned PLK1 PBD inh -27%, KAT2A inh -2%, PI5P4Ka inh 2, HP1b binding inh -3%, BAZ2B inh inconclusive and JMJD2A Tudor -17%.
`c1ccc(CN2CCNCC2)nc1` gave PLK1 PBD inh -17%, KAT2A inh -2%, PI5P4Ka inh 2, HP1b binding inh 10%, BAZ2B inh 71µM* and JMJD2A Tudor 45µM*.
Screening CCOC(=O)[C@]12Cc3ccccc3[C@H]1N(CCC(=O)OC)C(=O)c1ccccc12 returned PLK1 PBD inh 9.5µM* and PI5P4Ka inh 1.
CC(C)(C)C(=O)OC1=CN(Cc2ccccc2)S(=O)(=O)c2ccccc21 was read as KAT2A inh -13%, HP1b binding inh 71%, BAZ2B inh 5% and JMJD2A Tudor 14%.
Screening CC1=C(C(=O)O)N2C(=O)C(NC(=O)c3nn(C)cc3[N+](=O)[O-])C2SC1 (stereo unspecified) returned PLK1 PBD inh 34µM*, KAT2A inh -1%, PI5P4Ka inh -17, HP1b binding inh 3%, BAZ2B inh 50µM* and JMJD2A Tudor inconclusive.
Oc1ccccc1O was read as PLK1 PBD inh -15%, KAT2A inh -7%, PI5P4Ka inh -4, HP1b binding inh inconclusive, BAZ2B inh 6% and JMJD2A Tudor 40µM*.
Screening COc1ccc(N2C(=O)CC(N3CCC(n4c(=O)[nH]c5ccccc54)CC3)C2=O)cc1 (stereo unspecified) returned PLK1 PBD inh -6%, KAT2A inh -2%[0.501 µM], HP1b binding inh 56%, BAZ2B inh 3% and JMJD2A Tudor -6%.
`O=C(c1ccccc1Cl)N1CCC(c2nc3ccccc3s2)CC1` gave KAT2A inh -6%, HP1b binding inh 43%, BAZ2B inh -18% and JMJD2A Tudor -8%.
`CN(CC(=O)Nc1cccc(F)c1)CC(=O)Nc1cccc(S(=O)(=O)N(C)c2ccccc2)c1` gave PLK1 PBD inh 0%, PI5P4Ka inh 1, HP1b binding inh 40µM* and JMJD2A Tudor 0.89µM*.
